In PubChem BioAssay (NCI) one finds growth data, which are given here for ten compounds.

What all share (test): NCI-60 one-dose screen, 48 h (100 = growth as untreated, 0 = no growth, -100 = all killed)
Assay [1] has as its system HCT-15 colon. The note with it: 10 µM.
The subject of assay [2] is HT29 colon. Particulars: 10 µM.
Assay [3] deals with SNB-75 CNS. Particulars: 10 µM.
The subject of assay [4] is U251 CNS. Particulars: 10 µM.
In assay [5] the test system is PC-3 prostate. The note with it: 10 µM.
The test system of assay [6] is SK-MEL-5 melanoma. The note with it: 10 µM.
Assay [7] concerns UACC-62 melanoma. The note with it: 10 µM unless noted.
In assay [8] the test system is LOX IMVI melanoma. Particulars: 10 µM.
For assay [9], the system named is SK-MEL-28 melanoma. Particulars: 10 µM.
Assay [10] deals with SK-MEL-2 melanoma. Particulars: 10 µM.
Assay [11] relates to EKVX NSCLC. Particulars: 10 µM.
In assay [12] the test system is SN12C renal. The note with it: 10 µM.
Assay [13] relates to TK-10 renal. The note with it: 10 µM unless noted.
In assay [14] the test system is ACHN renal. Particulars: 10 µM.
The test system of assay [15] is CAKI-1 renal. Particulars: 10 µM.
In assay [16] the test system is A498 renal. Particulars: 10 µM.
Assay [17] relates to CCRF-CEM leukemia. The note with it: 10 µM.
For assay [18], the system named is MOLT-4 leukemia. The note with it: 10 µM.
Assay [19] has as its system SNB-19 CNS. The note with it: 10 µM.
In assay [20] the test system is UO-31 renal. Particulars: 10 µM.

Structures are written as SMILES. The panel holds about 83,000 compounds, 20% with a hit somewhere; the sample as a whole holds those more often.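 48-hour exposure, single concentration, 96-well plates; percent growth endpoint where 0 means no net growth. Active: below 10.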 A number with no mark means an inactive call. Active and inactive are the calls of the source.

In the case of `COC(=O)C(C)Oc1ccc(OC#N)cc1` (centres undefined), the growth is 99.7% in assay [1]; 102% in [2]; 88.9% in assay [3]; 101% in assay [4]; 86.4% in [5]; 99% in [6]. The growth in assay [7] is 86.8%; in assay [8] it was 93.2%; in [9], 106%; in assay [10], 110%; in assay [11], 99.8%; in [12], 91.8%. For the same compound, the growth in [13] was 107%; in assay [14], 101%; in assay [15] it was 86.5%; in [16] it was 107%; in assay [17], 102%; in [18], 73.7%.

As to `CCCCCCCCO`, the growth was 98.3% in assay [1]; 111% in [2]; 90.1% in assay [3]; 103% in assay [19]; 94.3% in assay [5]; 108% in assay [7]. For the same compound, the growth is 105% in assay [8]; 112% in assay [9]; 117% in assay [10]; 97.5% in assay [12]; 111% in [20]; 110% in assay [13]. Further, the growth was 105% in assay [14]; 103% in assay [15]; 108% in assay [16]; 108% in assay [17]; 97.4% in [18].

As for `CC(C)(C)n1nc(C2CC2)c(Br)c1NC(=O)c1ccccc1F`, the growth was 93.4% in assay [1]; 103% in [2]; 78.4% in [3]; 107% in assay [19]; 91.5% in assay [5]; 99.7% in [6]. In addition, the growth in assay [7] was 90.7%; in assay [8], 99.1%; in assay [9] it was 100%; in assay [10] it was 103%; in assay [12], 102%; in assay [20] it was 91.5%. For the same compound, the growth in [13] is 103%; in [14], 101%; in [15] it was 80.8%; in assay [16], 101%; in [18], 93.3%.

Turning to `O=C(Cc1ccc(OCc2ccccc2)cc1)NCc1ccc2c(c1)OCO2`, the growth in assay [1] is 48.9%; in assay [2] it was 27.4%; in assay [3], 91.8%; in assay [19], 85.7%; in [5], 64.6%; in [6] it was 95.8%. For the same compound, the growth in [7] is 61.8%; in assay [8], 50%; in [9], 74.7%; in assay [12] it was 89.9%; in assay [20], 73.7%; in [13], 77%. For the same compound, the growth was 104% in [14], 32.5% in [15] and 55.2% in assay [18].

Regarding `CC(CN1CCCCC1)NC(=O)c1scnc1-c1ccccc1` (centres undefined), the growth was 103% in assay [1]; 94.2% in assay [2]; 86.1% in assay [3]; 107% in assay [19]; 92.9% in assay [5]; 101% in assay [6]. In addition, the growth in assay [7] was 107%; in assay [8] it was 95.2%; in [9] it was 107%; in [12], 106%; in assay [20], 83.7%; in [13], 98.1%. For the same compound, the figures for the growth in [14], in [15] and in [18] were 109%, 87.3% and 104%, respectively.

With `COc1cccc(COC(=O)Nc2ccccc2)c1OC`, the growth in [1] is 85.4%; in [2], 105%; in assay [3], 84.1%; in assay [19] it was 101%; in assay [5] it was 83.9%; in [6] it was 98.2%. For the same compound, the growth in assay [7] is 94.4%; in assay [8], 103%; in [9] it was 102%; in [12], 96.9%; in assay [20] it was 99.5%; in assay [13] it was 107%. Also, the growth in [14] was 104%; in assay [15], 88.5%; in assay [16], 105%; in [18], 100%.

Take `c1ccc(CN2COc3c(ccc4c3OCN(Cc3ccccc3)C4)C2)cc1`: the growth in assay [1] is 28%; in [2], 27%; in assay [3], 43.7%; in assay [19], 24%; in [5] it was 36.5%; in assay [7] it was -39.1% (active). Further, the growth in assay [9] was 34.1%; in assay [12] it was 11.1%; in assay [20], -17.5% (active); in assay [13], 30.5%; in assay [14], 12.3%; in assay [15], 7.65% (active). For the same compound, the growth in assay [16] was 51.6%; in [17], 5.13% (active); in [18] it was 0.409% (active).

Regarding `S=C1NCc2cncnc2N1`, the growth in assay [1] was 95.4%; in [2], 104%; in assay [3], 86.6%; in assay [19], 109%; in assay [5], 96.1%; in [6], 103%. For the same compound, the growth in assay [7] is 108%; in assay [8] it was 104%; in assay [9], 107%; in [12] it was 107%; in [20], 88.8%; in [13], 97.8%. The growth is 93% in assay [14], 85.5% in assay [15], 104% in [16] and 95.6% in assay [18].

Regarding `O=S(=O)(O)c1cc(O)c2c(N=Cc3ccccc3O)c(S(=O)(=O)O)ccc2c1`, the growth in assay [1] was 99.9%; in assay [2], 103%; in [3], 93.4%; in [19], 108%; in assay [5] it was 95.5%; in assay [6] it was 103%. In addition, the growth in assay [7] was 113%; in assay [9] it was 114%; in assay [12], 109%; in assay [20] it was 73.2%; in assay [13] it was 118%; in assay [14] it was 101%. Besides, the values for the growth in assay [15], in assay [16] and in assay [18] were 96.2%, 107% and 99.2%, respectively.

With `CSC(=N\N=C\c1ccc(N(C)C)cc1)/N=C/N(C)C`, the growth is 96.1% in assay [1]; 113% in assay [2]; 102% in [3]; 100% in assay [19]; 106% in assay [5]; 101% in assay [6]. Further, the growth in [7] is 112%; in assay [9], 111%; in assay [12], 108%; in [20], 101%; in assay [13], 131%; in assay [14] it was 101%. In addition, the values for the growth in assay [15], in assay [16] and in assay [18] were 104%, 97% and 101%, respectively.
